Numbering of substitutions follows the chain as printed.
Assays:
Test in all cases: protein-binding microarray (PBM); PBM: ~300 nM protein, 6 mM HEPES pH 7.8, 80 mM KCl, 0.5 mM EDTA, 0.5 mM EGTA, 6% glycerol, 35 ng/ul poly-dIdC, 1% milk, 1 h, room temperature; Ap Aiptasia and Nv Nematostella (sea anemones) / Co Capsaspora / Aq Amphimedon (sponge) / Dm Drosophila / Hu human; RHD is the Rel homology domain; high values mean tight binding
Settings in all cases: dsDNA, one strand shown
[1] = molecular target: T1, GST-Ap-NF-kB RHD (Exaiptasia pallida (Aiptasia), UniProt A0A913YAJ5 2-422)
T1 sequence: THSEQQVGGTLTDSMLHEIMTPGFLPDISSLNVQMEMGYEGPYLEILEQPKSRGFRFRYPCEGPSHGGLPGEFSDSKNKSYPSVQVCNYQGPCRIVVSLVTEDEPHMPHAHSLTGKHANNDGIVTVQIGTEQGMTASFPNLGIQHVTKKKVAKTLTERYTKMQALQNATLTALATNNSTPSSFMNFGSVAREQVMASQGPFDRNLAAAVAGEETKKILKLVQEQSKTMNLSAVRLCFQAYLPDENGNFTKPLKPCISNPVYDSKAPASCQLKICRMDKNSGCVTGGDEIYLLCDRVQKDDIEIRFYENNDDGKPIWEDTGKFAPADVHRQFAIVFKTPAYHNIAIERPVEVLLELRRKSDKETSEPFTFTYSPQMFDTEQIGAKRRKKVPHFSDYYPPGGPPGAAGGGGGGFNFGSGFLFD

[2] = molecular target: T2, GST-Nv-NF-kB (Cys allele) (Nematostella vectensis, UniProt E5G601 2-411)
T2 sequence: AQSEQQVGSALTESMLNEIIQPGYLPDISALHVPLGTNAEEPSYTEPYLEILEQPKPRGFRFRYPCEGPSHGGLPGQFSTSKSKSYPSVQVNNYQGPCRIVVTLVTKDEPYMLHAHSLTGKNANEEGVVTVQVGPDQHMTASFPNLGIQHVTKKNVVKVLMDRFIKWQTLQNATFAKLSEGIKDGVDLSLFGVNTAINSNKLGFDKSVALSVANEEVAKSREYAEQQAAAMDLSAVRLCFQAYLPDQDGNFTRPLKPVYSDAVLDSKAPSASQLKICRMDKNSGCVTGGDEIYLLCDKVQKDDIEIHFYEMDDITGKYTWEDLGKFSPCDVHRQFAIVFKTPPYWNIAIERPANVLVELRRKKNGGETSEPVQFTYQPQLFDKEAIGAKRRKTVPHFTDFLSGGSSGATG

[3] = molecular target: T3, GST-Nv-NF-kB (Ser allele) (Nematostella vectensis, UniProt A7UNT2 2-411)
T3 sequence: T2 sequence with Q21R, C66S, S207N, E215Q, V217A, E225K, A268E, D399E

[4] = molecular target: T4, GST-Co-NF-kB (Capsaspora owczarzaki, UniProt F1ARL5 200-546)
T4 sequence: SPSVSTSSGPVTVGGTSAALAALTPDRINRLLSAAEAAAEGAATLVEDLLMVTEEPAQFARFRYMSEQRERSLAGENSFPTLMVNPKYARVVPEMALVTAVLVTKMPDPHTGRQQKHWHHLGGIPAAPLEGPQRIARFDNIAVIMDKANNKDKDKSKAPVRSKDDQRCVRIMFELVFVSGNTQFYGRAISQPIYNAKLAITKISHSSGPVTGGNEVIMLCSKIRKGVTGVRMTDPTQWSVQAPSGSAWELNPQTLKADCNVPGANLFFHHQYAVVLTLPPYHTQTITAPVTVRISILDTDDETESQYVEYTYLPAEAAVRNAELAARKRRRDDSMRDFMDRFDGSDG

[5] = molecular target: T5, GST-Dm-Relish (Drosophila melanogaster, UniProt Q94527 99-473)
T5 sequence: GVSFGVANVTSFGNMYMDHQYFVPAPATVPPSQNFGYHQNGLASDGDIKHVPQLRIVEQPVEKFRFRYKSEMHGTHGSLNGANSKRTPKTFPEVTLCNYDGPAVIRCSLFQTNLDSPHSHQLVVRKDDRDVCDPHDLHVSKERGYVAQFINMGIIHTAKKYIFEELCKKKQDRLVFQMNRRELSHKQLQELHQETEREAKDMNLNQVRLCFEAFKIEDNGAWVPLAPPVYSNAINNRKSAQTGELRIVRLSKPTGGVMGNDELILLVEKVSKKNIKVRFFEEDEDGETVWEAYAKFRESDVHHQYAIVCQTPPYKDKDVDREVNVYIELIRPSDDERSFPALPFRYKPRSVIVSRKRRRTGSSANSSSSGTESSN

[6] = molecular target: T6, GST-Aq-NF-kB (Amphimedon queenslandica, UniProt A9Y5G7 2-389)
T6 sequence: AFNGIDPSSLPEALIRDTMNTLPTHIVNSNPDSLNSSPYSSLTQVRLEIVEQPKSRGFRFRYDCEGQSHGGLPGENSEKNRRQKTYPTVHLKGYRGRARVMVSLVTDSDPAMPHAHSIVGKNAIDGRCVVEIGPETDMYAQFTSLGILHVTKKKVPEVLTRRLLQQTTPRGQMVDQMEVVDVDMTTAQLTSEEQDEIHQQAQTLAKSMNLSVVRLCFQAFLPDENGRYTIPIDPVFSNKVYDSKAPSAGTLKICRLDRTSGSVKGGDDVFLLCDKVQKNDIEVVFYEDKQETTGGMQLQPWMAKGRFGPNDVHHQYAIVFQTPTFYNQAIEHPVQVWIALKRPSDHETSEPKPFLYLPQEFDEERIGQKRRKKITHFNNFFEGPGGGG

[7] = molecular target: GST-Hu-p50 (Homo sapiens, UniProt P19838 7-356)
Chain of GST-Hu-p50 (P19838 7-356): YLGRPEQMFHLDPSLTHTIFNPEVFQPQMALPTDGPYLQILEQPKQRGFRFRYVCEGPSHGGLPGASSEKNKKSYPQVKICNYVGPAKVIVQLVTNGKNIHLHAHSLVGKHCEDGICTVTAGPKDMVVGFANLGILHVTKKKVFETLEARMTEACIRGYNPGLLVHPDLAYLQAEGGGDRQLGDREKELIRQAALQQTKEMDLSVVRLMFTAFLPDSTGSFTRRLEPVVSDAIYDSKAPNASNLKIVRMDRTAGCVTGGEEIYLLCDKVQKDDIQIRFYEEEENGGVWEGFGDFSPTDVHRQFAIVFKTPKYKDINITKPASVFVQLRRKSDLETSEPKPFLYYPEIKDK

Sequence	binding signal [1] [z-score]	binding signal [2] [z-score]	binding signal [3] [z-score]	binding signal [4] [z-score]	binding signal [5] [z-score]	binding signal [6] [z-score]	binding signal [7] [z-score]
CCGATTAACATCACAATCCCCCCTGATGTTAATCGGGTCTTGATTCGCTTGACGCTGCTG	8.13	5.61	6.37	5.89	5.35	5.25	6.19
CCGATTAACATCAGGGGAGTCCATGATGTTAATCGGGTCTTGATTCGCTTGACGCTGCTG	6.16	3.64	4.15	3.05	6.79	4.34	3.32
CCGATTAACATCAAACTTCCCCGTGATGTTAATCGGGTCTTGATTCGCTTGACGCTGCTG	6.81	8.41	8.97	8.65	7.92	7.04	6.45
CCGATTAACATCAGGGGAGATAATGATGTTAATCGGGTCTTGATTCGCTTGACGCTGCTG	5.17	5.28	5.56	6.03	1.79	2.74	3.67
CCGATTAACATCAAACAGCCCCCTGATGTTAATCGGGTCTTGATTCGCTTGACGCTGCTG	3.65	4.11	2.49	1.91	2.9	5.29	3.92
CCGATTAACATCATTTGGGAAAATGATGTTAATCGGGTCTTGATTCGCTTGACGCTGCTG	1.08	3.26	4.46	2.04	1.08	1.67	2.23
CCGATTAACATCAAAAAACCACCTGATGTTAATCGGGTCTTGATTCGCTTGACGCTGCTG	4.79	5.1	7.1	1.37	8.7	5.41	6.81
CCGATTAACATCAACGAAACCCCTGATGTTAATCGGGTCTTGATTCGCTTGACGCTGCTG	3.65	2.45	2.84	1.39	4.41	2.77	3.87
CCGATTAACATCAGGAGAGCCCCTGATGTTAATCGGGTCTTGATTCGCTTGACGCTGCTG	3.65	3.73	1.67	–	2.24	6.28	3.2
CCGATTAACATCAGGGACTTTACTGATGTTAATCGGGTCTTGATTCGCTTGACGCTGCTG	5.17	6.47	6.59	–	7.99	6.61	5.06
CCGATTAACATCAAGTTTTTCCCTGATGTTAATCGGGTCTTGATTCGCTTGACGCTGCTG	4.35	5.43	7.41	5.3	5.12	5.1	4.44
CCGATTAACATCAGAAAAGTACCTGATGTTAATCGGGTCTTGATTCGCTTGACGCTGCTG	3.82	6.4	9.87	–	8.45	4.69	6.05

— publication PMC5700166
